Measured values: PubChem BioAssay (NCATS)
Inconclusive results are not listed. A call without a number means that no potency is given here. Active and inactive are the calls of the source. The call rests on the fitted dose curve; in most records, active means well fitted curve in the direction sought with a large enough effect; inconclusive means small, poorly fitted or top-dose-only effect, or another doubt; inactive means no such curve, though single readings can be large; an effect the other way counts as inactive or inconclusive.

Key:
[1] = target: Aldehyde dehydrogenase, mitochondrial (Homo sapiens) (UniProt P05091); assay: qHTS for Inhibitors of the Aldehyde Dehydrogenase Family (ALDH2) Primary screen (AID 2061308); details: ALDH2 enzyme inhibition qHTS, 1536-well; series mostly up to 56 µM; further: nearly all actives have a fitted effect of over 55% in size
[2] = target: Retinaldehyde dehydrogenase 3 (Homo sapiens) (UniProt P47895); assay: qHTS for Inhibitors of the Aldehyde Dehydrogenase Family (ALDH1A3) Primary screen (AID 2061315); details: ALDH inhibition qHTS; series mostly up to 56 µM

Cc1cccc(NS(=O)(=O)c2ccc3c(c2)CCC(=O)N3)c1
Potency [1]: inactive | Potency [2]: inactive

Cc1ccc(NS(=O)(=O)c2cc3c(cc2N[C@H](C)CO)NC(=O)CC3)cc1C
Potency [1]: inactive | Potency [2]: inactive

N#Cc1ccc(C[C@H](C(=O)O)N2C(=O)c3ccc(C(=O)O)cc3C2=O)cc1
Potency [1]: inactive | Potency [2]: inactive

O=[S+]([O-])(Nc1ccc(N2CCNCC2)cc1)c1ccc(NCc2ccc(Br)cc2O)cc1
Potency [1]: inactive | Potency [2]: inactive

O=C1CCCC2=C1C(c1[nH]ncc1Cl)N=C(Nc1nc3cc(Cl)ccc3o1)N2 (stereo not drawn)
Potency [1]: inactive | Potency [2]: inactive

C[C@@H](N)C(=O)Nc1cccc(-c2nn3c(=O)cc(N4CCNCC4)nc3s2)c1
Potency [1]: inactive | Potency [2]: inactive

COc1ccc(OC)c(C2=Nn3c(nnc3-c3cccc(OC)c3OC)SC2)c1
Potency [1]: inactive | Potency [2]: inactive

Nc1cc(-c2nc(Nc3ccc(F)c(F)c3)c3ccccc3n2)ccn1
Potency [1]: inactive | Potency [2]: inactive

Cc1cc2c(s1)c1cnn(Cc3cccc(Cl)c3F)c(=O)c1n2C
Potency [1]: inactive | Potency [2]: inactive

O=C(NCCc1nc2ccccc2n1CCO)C1CCCCC1
Potency [1]: inactive | Potency [2]: inactive

O=C(c1ccc2c(c1)ncn2-c1ccc(Cl)cc1)N1CCCCC1
Potency [1]: inactive | Potency [2]: inactive

O=C(CCc1ccccc1Br)NCCc1nc2ccccc2[nH]1
Potency [1]: inactive | Potency [2]: inactive

Fc1cc(Nc2nc(-c3ccncc3)nc3ccccc23)ccc1-c1ccc2[nH]ncc2c1
Potency [1]: inactive | Potency [2]: inactive

Cc1ccnc(NC(=S)N2CCC(Nc3cccc(C(F)(F)F)c3)CC2)c1
Potency [1]: inactive | Potency [2]: inactive

Cc1cc(C)nc(NC(=S)N2CCN(c3nccc4ccsc34)CC2)c1
Potency [1]: inactive | Potency [2]: inactive

CC(C)c1ccccc1-c1ncc(N(C)C)c(NCc2ccc(-c3cccnc3)cc2)n1
Potency [1]: inactive | Potency [2]: inactive

CC(C)CC(=O)O[C@@H]1OC=C(CO[C@@H]2O[C@H](CO[C@@H]3O[C@H](CO)[C@@H](O)[C@H](O)[C@H]3O)[C@@H](O)[C@H](O)[C@H]2O)[C@H]2C[C@H](O)[C@@H](CO)[C@@H]12
Potency [1]: inactive | Potency [2]: inactive

Cc1ccc(S(=O)(=O)Nc2ccccc2C(=O)Nc2nccs2)cc1
Potency [1]: inactive | Potency [2]: inactive

O=C(O)CNC(=O)CNC(=O)CNC(=O)CSC(=O)c1ccccc1
Potency [1]: inactive | Potency [2]: inactive

COc1ccc(NC(=O)C2=C(C)NC(Nc3nc4ccccc4o3)=NC2c2ccccc2Br)cc1 (stereo not drawn)
Potency [1]: inactive | Potency [2]: inactive

Fc1cc(Nc2nc(-c3ccncc3)nc3ccccc23)ccc1-c1cccc(OC(F)(F)F)c1
Potency [1]: inactive | Potency [2]: inactive

OCc1cn(Cc2ccc(O)c3ncccc23)cn1
Potency [1]: inactive | Potency [2]: inactive

Cc1cc(C)nc(NC(=S)N2CCN(c3ncnc4sccc34)CC2)c1
Potency [1]: inactive | Potency [2]: inactive

Cc1cc(C)nc(NC(=S)N2CCN(c3ncccc3Cl)CC2)c1
Potency [1]: inactive | Potency [2]: inactive

Cc1nc(N2CCOCC2)c2nc(-c3ccccc3)n(CCN3CCOCC3)c2n1
Potency [1]: inactive | Potency [2]: inactive

Cc1ccnc(NC(=S)N2CCCN(c3cccc(C(F)(F)F)c3)CC2)c1
Potency [1]: inactive | Potency [2]: inactive

NC(=O)c1cccc(-c2noc(-c3ccccc3F)n2)c1
Potency [1]: inactive | Potency [2]: inactive

Cc1cc(NS(=O)(=O)c2ccc3c(c2)CCC(=O)N3)ccc1Cl
Potency [1]: inactive | Potency [2]: inactive

Cc1ccc(-c2ccc(=O)n(CCNCCc3ccccc3)n2)cc1
Potency [1]: inactive | Potency [2]: inactive

Cc1cccc(CNc2nc(-c3ccccc3C(F)(F)F)nc3ccccc23)c1
Potency [1]: inactive | Potency [2]: inactive

O=C(O)CC(=O)OC[C@H]1O[C@@H](Oc2ccc3c(c2)OC[C@H]2c4cc5c(cc4O[C@@H]32)OCO5)[C@H](O)[C@@H](O)[C@@H]1O
Potency [1]: inactive | Potency [2]: inactive

Cc1nc(Nc2ccccc2)c2nc(-c3ccccc3)n(CCN3CCOCC3)c2n1
Potency [1]: inactive | Potency [2]: inactive

COc1ccc(C2C3=C(N=CN(CCN4CCOCC4)C3N)Oc3ccccc32)cc1OC (stereo not drawn)
Potency [1]: inactive | Potency [2]: inactive

O=C1CCc2cc(S(=O)(=O)NCc3ccccc3)ccc2N1
Potency [1]: inactive | Potency [2]: inactive

CN(C)CCCCC(=O)Nc1ccc(NC(=S)NC(=O)c2ccc(C(C)(C)C)cc2)cc1
Potency [1]: inactive | Potency [2]: inactive

Cc1cccc(NC(=O)c2cc(-c3ccc(C)c(C)c3)nc3ccccc23)c1
Potency [1]: inactive | Potency [2]: inactive

CC(=O)Nc1sc2c(c1-c1ccccc1)CCNC2
Potency [1]: inactive | Potency [2]: inactive

Clc1ccccc1-c1ccc2ncnc(NCc3cccnc3)c2c1
Potency [1]: inactive | Potency [2]: inactive

Cc1cn([C@H]2C[C@H](N[S+](=O)([O-])Cc3cc(Cl)cc(Cl)c3)[C@@H](CO)O2)c(=O)[nH]c1=O
Potency [1]: inactive | Potency [2]: inactive
